MBD2 inh – inhibitors of MBD2 binding to methylated DNA, primary screen, biochemical, TR-FRET, DNA-binding domain, human; Methyl-CpG-binding domain protein 2 (Homo sapiens), Q9UBB5; MBD2 binding to methylated oligonucleotide; inhibition, % at 4.4 µM; hit rate 0.31% among 370,000; AID 686964, 2013; in the data active means inhibition above about 13%
Target sequence (Q9UBB5 whole entry, looked up, the tested form may be a part): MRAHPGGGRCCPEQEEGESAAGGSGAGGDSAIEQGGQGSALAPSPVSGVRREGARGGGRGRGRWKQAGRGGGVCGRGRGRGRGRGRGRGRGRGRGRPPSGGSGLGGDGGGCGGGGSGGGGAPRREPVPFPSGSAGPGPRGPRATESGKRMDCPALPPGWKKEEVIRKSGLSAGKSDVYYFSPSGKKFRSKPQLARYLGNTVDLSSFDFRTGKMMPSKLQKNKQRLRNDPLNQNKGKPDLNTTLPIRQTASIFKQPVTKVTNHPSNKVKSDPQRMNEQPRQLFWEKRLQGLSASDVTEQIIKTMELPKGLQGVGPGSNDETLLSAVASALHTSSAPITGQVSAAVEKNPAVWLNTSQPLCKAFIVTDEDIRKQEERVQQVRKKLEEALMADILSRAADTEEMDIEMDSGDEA
Casp6 inh – human caspase-6 inhibitors, primary screen, biochemical, VEID-R110 fluorescence, single point, set 2 | P55212 | purified caspase-6, Z-VEID-R110 cleavage fluorescence | inhibition, % at 12.5 µM | hit rate 0.53% among 350,000 | AID 686996, 2013;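 active means mean inhibition across replicates at least about 35%, with every replicate also reaching that limit, limit read from the data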
Target sequence (P55212 24-179 limits assumed): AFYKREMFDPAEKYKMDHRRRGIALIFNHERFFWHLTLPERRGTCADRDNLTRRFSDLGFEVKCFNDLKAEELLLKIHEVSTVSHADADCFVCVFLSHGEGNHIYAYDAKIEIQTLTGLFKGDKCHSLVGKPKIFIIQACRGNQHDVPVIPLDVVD
Target sequence (P55212 194-293 limits assumed): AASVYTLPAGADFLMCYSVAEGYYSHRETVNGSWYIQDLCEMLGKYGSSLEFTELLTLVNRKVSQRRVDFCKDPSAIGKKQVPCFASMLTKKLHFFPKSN
UHRF1 MBD2 ctr – UHRF1 methylated DNA binding inhibitors, primary screen, counter-screen for MBD2 inhibitor project, biochemical, TR-FRET, human UHRF1, single concentration; hit rate 0.75% among 370,000; UHRF1 binding to methylated oligo; AID 687016, 2013; E3 ubiquitin-protein ligase UHRF1 (Homo sapiens), Q96T88; inhibition, % at 4.4 µM;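 further: UHRF1 SRA domain binding a hemimethylated CpG hairpin DNA probe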
LEDGF integ inh – blockers of LEDGF/p75-dependent integrase strand transfer – biochemical, TR-FRET, high throughput, primary screen; HIV-1 integrase (with human LEDGF/p75); TR-FRET IN-LEDGF/p75 DNA integration, Eu/Cy5; inhibition, % at 3.7 µM; hit rate 0.64% among 370,000;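 active means inhibition above the screen-wide mean plus 3 SD, cut at about 13% in these data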;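 further: signal is the Cy5 over europium emission ratio at 671 and 618 nm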
UHRF1 DNA bind – UHRF1 methylated DNA binding inhibitors, counter-screen for MBD2 inhibitor project, biochemical, TR-FRET, human UHRF1; inhibition, % at 4.4 µM; UHRF1 binding to methylated oligonucleotide; shares compounds with MBD2 inh; hit rate 25% among 1,000;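 further: UHRF1 SRA domain binding a labeled hemimethylated CpG hairpin DNA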
MBD2 confirm – inhibitors of MBD2 binding to methylated DNA, confirmation, biochemical, TR-FRET, DNA-binding domain, human | shares compounds with MBD2 inh | TR-FRET MBD2-DBD binding to methylated oligonucleotide | inhibition, % at 4.4 µM | hit rate 26% among 1,000 | AID 720531, 2013; in the data active means inhibition above about 14%
Each line names hits and unclear results; the compound was inactive in the other large screens (follow-up assays come after a bar, where shown). Most compounds without a hit are left out; they make up all but 1.4% or so of the library. Unless noted, no stated cut-off is given here; in the data, active means inhibition above about 21%; inactive means the rest.

Cc1ccc(C(=O)N2CCN(C(=O)CN3CCOCC3)C2)cc1	MBD2 inh 14 (no result: Casp6 inh) | UHRF1 DNA bind inactive | MBD2 confirm inactive
C[C@@H]1CCC2[C@](C)(CO)[C@@H](O)CC[C@]2(C)[C@@]12CCC(CO)(CCO)O2 (some centres not stated)	MBD2 inh 25 | UHRF1 DNA bind inactive | MBD2 confirm inactive
COc1ccc(S(=O)(=O)CCC(=O)N2CCN(c3ccc(C(C)=O)cc3)CC2)cc1	MBD2 inh 18, UHRF1 MBD2 ctr 31 | UHRF1 DNA bind inactive | MBD2 confirm inactive
COc1ccc2sc(-c3ccccc3OC)c(C#CCCO)c2c1	MBD2 inh 15 | UHRF1 DNA bind inactive | MBD2 confirm inactive
O=C(OCc1cc(=O)n2c(n1)sc1ccccc12)c1ccc2c(=O)n3c(nc2c1)CCC3	MBD2 inh 22.0, UHRF1 MBD2 ctr 39.4 (no result: Casp6 inh) | UHRF1 DNA bind 26.6 | MBD2 confirm 22.3
FC(F)Sc1nc2ccccc2[nH]1	MBD2 inh 40.2 | UHRF1 DNA bind inactive | MBD2 confirm inactive
CCC(=O)Nc1ccc(C(=O)COC(=O)c2nc3nccc(C)n3n2)cc1	MBD2 inh 34, Casp6 inh 69, UHRF1 MBD2 ctr 55 | UHRF1 DNA bind 31 | MBD2 confirm 30
CO[C@H]1CN(C)C(=O)c2cc(NC(C)=O)ccc2OC[C@@H](C)N(Cc2ccccc2C(=O)O)C[C@@H]1C	none (no result: MBD2 inh, UHRF1 MBD2 ctr, LEDGF integ inh)
C(#Cc1ccccc1)C[N+]1(CC#Cc2ccccc2)CCCCC1	none
C/C=C/c1ccc([C@@H]2[C@@H](CN(C)C(=O)C3CC3)N(C(=O)C3CC3)[C@H]2CO)cc1	none (no result: MBD2 inh, UHRF1 MBD2 ctr, LEDGF integ inh)
COc1ccc(OC)c(C(c2c(C)[nH][nH]c2=O)c2c(C)[nH][nH]c2=O)c1	none
COc1ccc(C#Cc2ccc3c(c2)O[C@@H](CN(C)C(=O)Nc2cccc(OC)c2)[C@@H](C)CN([C@@H](C)CO)S3(=O)=O)cc1	none (no result: MBD2 inh, UHRF1 MBD2 ctr, LEDGF integ inh)
CO[C@H]1CN(C)C(=O)c2cc(NS(=O)(=O)c3cn(C)cn3)ccc2OC[C@@H](C)N(CC2CC2)C[C@@H]1C	none (no result: MBD2 inh, UHRF1 MBD2 ctr, LEDGF integ inh)
COc1ccc(N2CCN(C(=O)c3ccc4c(c3)CC(c3ccccc3)OC4=O)CC2)cc1 (configuration not stated)	MBD2 inh 14, UHRF1 MBD2 ctr 21 | UHRF1 DNA bind inactive | MBD2 confirm inactive
CSc1ncccc1C(=O)OCC(=O)NCCCc1ccccc1	none
Cc1cc(Nc2nc3ccccc3[nH]c2=O)n(-c2ccccc2)n1	none (no result: Casp6 inh)
C[C@@H]1CCCCO[C@@H](CN(C)C(=O)Nc2ccc(F)cc2)[C@@H](C)CN([C@H](C)CO)C(=O)c2cc(NC(=O)CCC(F)(F)F)ccc2O1	none (no result: MBD2 inh, UHRF1 MBD2 ctr, LEDGF integ inh)
CCOC(=O)C(Cc1ccnc2ccccc12)=NO	none
O=C(Nc1ccc(-c2nc3ccccc3[nH]2)cc1)c1ccc2c(c1)OCO2	MBD2 inh 14 | UHRF1 DNA bind inactive | MBD2 confirm inactive
CCN(CC(=O)Nc1ccc2c(c1)OCCO2)CC(=O)Nc1ccc(C)c(S(=O)(=O)N(C)C)c1	MBD2 inh 19.9 | UHRF1 DNA bind inactive | MBD2 confirm inactive
CCCc1nc2ccc(C)cn2c1Cc1cccc(Cl)c1	none
CCCc1nc2c3ccccc3ccn2c1Cc1ccc(OC)cc1C	MBD2 inh 16, UHRF1 MBD2 ctr 26 | UHRF1 DNA bind inactive | MBD2 confirm inactive
COc1ccc(C)cc1NC(=O)c1ccc2c(c1)OCO2	none (no result: Casp6 inh)
COc1cc(/C=C(\C#N)C(N)=O)ccc1OCc1c(C)no[n+]1[O-]	none
O=S(=O)(Nc1cccc(S(=O)(=O)N2CCCC2)c1)c1cccc(Br)c1	MBD2 inh 105 | UHRF1 DNA bind inactive | MBD2 confirm inactive
COC(=O)c1nnn(-c2nonc2N)c1CN1CCCC1	MBD2 inh 31 | UHRF1 DNA bind inactive | MBD2 confirm inactive
COC(=O)COc1ccc2c(c1)O/C(=C\c1ccco1)C2=O	none
COc1ccc(C2C3=C(CC(C)(C)CC3=O)Oc3ncn(CCO)c(=N)c32)cc1OC (configuration not stated)	MBD2 inh 49 (no result: Casp6 inh) | UHRF1 DNA bind inactive | MBD2 confirm inactive
O=C(O)C1=CCC=CC1C(=O)O (configuration not stated)	MBD2 inh 17.3, Casp6 inh 67.5, UHRF1 MBD2 ctr 38.7 | UHRF1 DNA bind 52.3 | MBD2 confirm 20.2
CC(CCc1ccccc1)NC(=O)CN1CCN(Cc2ccc(Cl)cc2)C1=O (configuration not stated)	MBD2 inh 17 | UHRF1 DNA bind inactive | MBD2 confirm inactive
CO[C@H]1CN(C)C(=O)c2cc(NC(=O)C3CCC3)ccc2OC[C@H](C)N(Cc2ccccn2)C[C@@H]1C	none (no result: MBD2 inh, UHRF1 MBD2 ctr, LEDGF integ inh)
O=C(Cc1ccc(S(=O)(=O)N2CCOCC2)s1)NCC(=O)Nc1ccccc1Br	none
CCCCC(=O)Nc1ccc(N2CCN(c3ccc(F)cc3)CC2)cc1	MBD2 inh 33.9 | UHRF1 DNA bind inactive | MBD2 confirm inactive
O=C(O)C/C(=C\c1ccc2c(c1)OCO2)c1nc2ccccc2s1	none
CC(=O)N(C)C[C@@H]1Oc2ncc(C#Cc3ccccc3F)cc2C(=O)N([C@@H](C)CO)C[C@H]1C	none (no result: MBD2 inh, UHRF1 MBD2 ctr, LEDGF integ inh)
CN(Cc1ccccc1)C(=O)c1csc([C@@H]2O[C@H](CO)[C@@H](O)[C@H]2O)n1	none
Cc1cc(NS(=O)(=O)c2ccc(NC(=O)Nc3cccc(C(F)(F)F)c3)cc2)no1	none
CO[C@H]1CN(C)C(=O)c2ccc(NS(=O)(=O)c3cccc(F)c3)cc2OC[C@@H](C)N(C(=O)Cc2cccnc2)C[C@@H]1C	none (no result: MBD2 inh, UHRF1 MBD2 ctr, LEDGF integ inh)
COc1ccc(CN(C)C[C@@H]2Oc3ccc(NS(=O)(=O)c4ccc(F)cc4)cc3CC(=O)N([C@@H](C)CO)C[C@H]2C)cc1	none (no result: MBD2 inh, UHRF1 MBD2 ctr, LEDGF integ inh)
CN1c2ccc(Br)cc2[C@H]2[C@H](CCN2C(=O)C2CCCC2)[C@@H]1CO	none (no result: MBD2 inh, UHRF1 MBD2 ctr, LEDGF integ inh)
Cc1ccc(-c2ccc(CCC(=O)O)n2Cc2ccco2)cc1	MBD2 inh 88 (no result: Casp6 inh) | UHRF1 DNA bind inactive | MBD2 confirm inactive
C[C@@H]1CN([C@@H](C)CO)C(=O)c2cc(/C=C/c3ccccc3)cnc2O[C@H]1CN(C)C(=O)Cc1cccnc1	none (no result: MBD2 inh, UHRF1 MBD2 ctr, LEDGF integ inh)
Cn1ccnc1SCC(=O)Nc1nc2ccccc2s1	MBD2 inh 14 | UHRF1 DNA bind inactive | MBD2 confirm inactive
